Experimental data: PubChem BioAssay AID588405 (Sanford-Burnham Center for Chemical Genomics, 2011)
About 6,200 (1.7%) of roughly 360,000 compounds were called active. The list comes from a sample in which actives are over-represented; it also holds similar structures and randomly drawn compounds. Values without a mark were called inactive.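 Rule for the calls: active = inhibition of at least 50% at 20 µM; inactive = the rest.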

assay: inhibition of PEG-3 promoter activity – cell-based, HeLa, luciferase luminescence, primary screen (AID 588405); conditions: HeLa PEG-Prom luciferase reporter, overnight, at 20 µM, active compounds read high

SMILES | inhibition
COCc1c(C(=O)N/N=C\c2cccnc2)nnn1-c1nonc1N | 10.8%
COc1ccc(-c2[nH]ncc2/C=N/NC(=O)c2cc(Br)ccc2O)c(OC)c1 | 5.43%
O=C(NCC1CCCO1)c1cc2c([nH]c3ccccc32)c(-c2ccc(F)cc2)n1 (stereo unspecified) | 61.3% (active)
Cc1ccc(C(=O)N/C(=C\c2ccc(F)cc2)C(=O)NCCN2CCOCC2)cc1 | -0.33%
c1cc(-c2ccc3[nH]ccc3c2)n2ccnc2c1 | -57.5%
COCCCN(C(=O)CSCc1ccc(C)cc1)c1c(N)n(Cc2ccccc2)c(=O)[nH]c1=O | -0.45%
COc1ccc(-c2nnc(SC(=O)N3c4ccccc4Sc4ccccc43)o2)cc1 | 51.3% (active)
CSc1ncnc2c1ncn2CCCNCC1CCCCC1 | -12.2%
C[C@H](NC(=O)CC[C@H]1O[C@@H](n2ccc(=O)[nH]c2=O)[C@H](O)[C@@H]1O)c1cccc2ccccc12 | 6.63%
CC(C)(C)c1ccc(S(=O)(=O)NC(=O)C2(C)CCN2C(=O)CC2CC2)cc1 (stereo unspecified) | -3.67%
O=C(Cc1cccc2ccccc12)NNC(=O)Nc1ccc(Cl)cc1 | -102%
CCCC/C=C/c1cccc2nncn12 | 2.91%
CCOC(=O)Cc1csc(NC(=O)COc2ccc3c(C)cc(=O)oc3c2)n1 | -3.01%
CCOC(=O)CCCNC(=O)CN1C(=O)NC(CCc2ccccc2)C1=O (stereo unspecified) | 1.97%
CCOC(=O)Nc1sc(C(=O)N(C)C)c(C)c1C(=O)OCC | 16.3%
CCOc1ccc(CCN2C(=O)c3cccnc3C2=O)cc1OCC | -9.6%
COc1ccc(-c2cc(C(=O)N(C)Cc3ccc(OC)c(OC)c3OC)c3ccccc3n2)cc1OC | 50.1% (active)
COCCCNC(=S)N(CCN(C)C)Cc1cc2cc3c(cc2[nH]c1=O)OCCO3 | 2.51%
CCOC(=O)c1c(-c2ccccc2)oc2cc(Br)c(O)c(C=O)c12 | 69.1% (active)
CN1CCN(CCCCOc2ccccc2-c2ccccc2)CC1 | 7.99%
O=C(N/N=C\c1ccc(Br)cc1)c1ccc(Cn2cccn2)o1 | -62.6%
CN(c1ccc2nc3ccccc3c(=O)n2n1)C1CCCCC1 | 81.5% (active)
O=[N+]([O-])c1c(NCCO)cc(Sc2nc3ccccc3s2)c2nonc12 | 102% (active)
Cc1cccc(N=Nc2c(O)[nH]c3ccc(F)cc23)c1 | -236%
CC(CN1CCCCC1)OC(=O)c1ccccc1Cl (stereo unspecified) | -5.2%
COCCNc1nc(NCc2ccc(NC(C)=O)cc2)c2sccc2n1 | 20.4%
